# Assay outcomes as filed in PubChem BioAssay.
# IL1B secr inh = inhibitors of inflammasome signaling (IL-1 beta secretion); AID 743279; activity change, % at 57.5 µM; THP-1 LPS/ATP IL-1B secretion, AlphaLISA, 16 h; active compounds read low; 360,000 tested, 4.7% active; in the data active = activity change below about -50%; inconclusive = mostly about -30% to -49%
#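 Secreted IL-1B measured by AlphaLISA bead assay after 16 h compound exposure of THP-1 cells; compounds (final up to 57.5 uM) added 1 h before LPS (250 ng/mL) and ATP (1.25 mM) stimulation; lower signal means less secretion.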
# ATXN2 expr inh = inhibitors of ATXN2 expression; HEK-293 ATXN2-luciferase reporter, luminescence, 24 h; Potency, µM (doses to about 57 µM), actives largely listed as inhibitors; 360,000 tested, 0.72% active; AID 1745845; also: nearly all actives have a fitted effect of over 55% in size
#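 ATXN2-luciferase reporter cells (luciferase flanked by upstream and downstream ATXN2 gene portions) were treated 24 h at 37 °C with compounds at up to 57 uM. SteadyGlo luminescence gave expression; GF-AFC fluorescence gave viability.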
# PINK1 modulator = PINK1 expression modulation | 410,000 tested, 0.2% active | Potency, µM (titrated, usually from 76.6 µM), usual class: activators | PINK1 immunofluorescence, high-content cytometry, 24 h; active = well fitted activation curve with a large enough effect; inconclusive = small, poorly fitted or top-dose-only effect; cell line not stated here; also: nearly all actives have a fitted effect of over 65% in size
#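 Stable cell line, 250 cells/well, 12 h attachment; compounds pinned at 5 concentrations, 24 h; CCCP control. Fixed with nuclear dye, primary antibodies 12 h at 10 degrees C, secondary plus cell stain; laser-scanning cytometer read.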
# MCF10A rerep = induces DNA re-replication in MCF 10a normal breast cells; 350,000 tested, 2.9% active; AID 624296; MCF 10A DNA re-replication, Hoechst nuclear intensity, 48 h; Potency, µM (titrated, usually from 46.1 µM), usual class: activators; also: nearly all actives have a fitted effect of over 50% in size
# ATXN viability = reduces viability in counter-screen for ATXN expression inhibitors; S2 cells (HEK-293 line with an ATXN2-luciferase reporter) viability, CellTiter-Fluor protease fluorescence, 24 h; Potency, µM (doses to about 56.7 µM), most hits filed as cytotoxic; 400,000 tested, 0.49% active; also: nearly all actives have a fitted effect of over 40% in size
# SW480 rereplic = inducers of DNA re-replication in SW480 colon cancer cells; SW480 DNA re-replication, Hoechst DNA content imaging, 48 h; Potency, µM (highest dose often 46.1 µM), usual class: activators; 340,000 tested, 1.8% active; AID 624297; also: nearly all actives have a fitted effect of over 55% in size
#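 Readout is total intensity of Hoechst-stained nuclei, excited at 405 nm and collected at 500-530 nm. Compound treatment lasted 48 hr at 37 C in 5% CO2 before staining.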
# Hits are given with their value; i = inactive; ? = inconclusive; nt = not tested or not shown; ! = not confirmed by another sample; [ ] = another dose, or the depositor's remark. In the library only some 7.1% were active in any assay of this set; here they are far more common. Unless noted, calls follow the shape of the dose curve; as a rule, active = well fitted curve in the direction sought with a large enough effect; inconclusive = small, poorly fitted or top-dose-only effect, or another doubt; inactive = no such curve, though single readings can be large; an effect the other way counts as inactive or inconclusive.
SMILES,IL1B secr inh,ATXN2 expr inh,PINK1 modulator,MCF10A rerep,ATXN viability,SW480 rereplic
Cc1ccccc1OCc1nc(C#N)c(N2CCCC2)o1,-58,i,i,i,?,i
CCc1cc2c(=O)c(-c3cscn3)coc2c(CN(C)C)c1O,i,i,i,10µM,i,?
COc1cc(N=C2C(=O)N3c4c(cccc42)C(C)=CC3(C)C)cc(OC)c1,i,i,i,i,i,21µM
CC(C)CN(CC(C)C)c1ccc(/C=C/c2nc3ccccc3s2)cc1,nt,nt,i,nt,nt,nt
C[C@@]1(c2cc(-c3cncnc3)c(F)cc2F)CCSC(N)=N1,nt,i,nt,nt,nt,nt
CC1=CN2C(=N)/C(=C/c3ccc(C)o3)C(=O)N=C2S1,i,i,i,i,?,i
O=S1(=O)C=C(Sc2nc3ccccc3s2)c2ccccc21,-66.3,?,i,2.91µM,7.08µM,?
Cc1ccccc1N1CC(c2nc3ccccc3n2CCC2CCCCC2)CC1=O (centres undefined),nt,?,i,nt,nt,nt
CC1=CC(C)(C)Nc2ccc(OC(=O)C(Cc3ccccc3)N3C(=O)c4ccccc4C3=O)cc21 (centres undefined),?,?,i,?,i,i
CCCCCCc1cc2cc(C(=O)Nc3ccccc3)c(=O)oc2cc1O,i,7.1µM,?,?,i,2.1µM
CC1(C)CC(=O)c2cc(-c3nc(-c4ccc(Cl)cc4)cs3)c(=O)n(-c3cccc(F)c3)c2C1,nt,i,i,nt,i,nt
Cc1[nH]nc2oc(=O)c(CCO)c(C)c12,i,i,i,?,i,16µM
Cc1[nH]n2c(=O)c3c(nc2c1-c1cccc2ccccc12)CCC3,i,i,i,?,i,i
O=C(Nc1cccc(C(F)(F)F)c1)c1cccnc1N1CCN(c2ccccc2)CC1,-77,i,i,?,i,i
CC(=O)c1ccc(N2CCN(C(=O)CCCc3nc4ccccc4s3)CC2)cc1,i,i,i,18µM,i,i
CC1(C(=O)O)CCC2(C)CCC3(C)C(=CC(=O)C4C5(C)CCC(=O)C(C)(C)C5CCC43C)C2C1 (centres undefined),i,nt,i,nt,i,nt
CNc1nc(N)c([N+](=O)[O-])c(Nc2cccc(F)c2)n1,i,i,i,i,i,18.4µM
CN1CCN(CC(=O)N2c3ccccc3C(C)(c3ccccc3)CC2(C)C)CC1 (centres undefined),i,?,i,?,?,20.6µM
Cc1ccc(C(=O)NNC(=O)CCCN2C(=O)/C(=C/c3ccccc3Cl)SC2=S)cc1,-106.9,?,i,i,i,i
Cc1ccc(Cl)cc1N1CCN(C(c2ccc(F)cc2)c2nnc(-c3ccccc3)o2)CC1 (centres undefined),nt,i,i,nt,i,nt
COC(=O)c1cc(NS(=O)(=O)c2ccc(OC)c(OC)c2)ccc1Cl,i,i,i,i,i,i
CCc1cccc(OCC(=O)Nc2cc(Cl)ccc2-n2cncn2)c1,i,i,i,?,i,4.6µM
Cc1ccc(C(=O)NCC(c2cccs2)S(=O)(=O)c2cccs2)cc1C (centres undefined),nt,i,i,nt,i,nt
CC(N)c1csc(Nc2ccc(C(=O)c3ccccc3)cc2)n1 (centres undefined),-52,i,i,nt,i,nt
O=C(NC1CCCCC1)C(c1cccc2ccccc12)n1c(=O)c(-c2ccco2)nc2ccccc21 (centres undefined),i,nt,nt,nt,nt,nt
SMILES,IL1B secr inh,ATXN2 expr inh,PINK1 modulator,MCF10A rerep,ATXN viability,SW480 rereplic
COc1cccc2c(C)cc3nnc(SCC(=O)Nc4ccc(C)cc4)n3c12,nt,nt,i,nt,nt,nt
CCC(C)NC(=O)CCC(=O)Nc1ccc2nc(N3CC(C)CC(C)C3)cc(C)c2c1 (centres undefined),-59,i,?,21µM,i,?
Cc1ncc(CO)c2c1Oc1nc(-c3ccccc3)nc(SCC(=O)Nc3cccc(O)c3)c1C2,i,nt,i,16µM,?,?
COC(=O)CSc1nc(N)c(C#N)c(-c2ccc(O)cc2)c1C#N,-70,i,i,i,i,i
O=C1CC2c3ccccc3CCN2C(=O)CN1Cc1ccccc1 (centres undefined),i,i,i,nt,i,nt
Cc1ccc(Nc2nc(N)c([N+](=O)[O-])c(NCCO)n2)cc1C,i,i,i,i,i,i
CC(CNc1nc2ccccc2c2nc(-c3ccccc3)nn12)c1ccccc1 (centres undefined),nt,i,i,nt,i,nt
Cc1cc(C)n(CCc2nc(-c3ccc(C(C)(C)C)cc3)cs2)n1,-51,i,i,?,i,i
CC(=O)Nc1ccc(S(=O)(=O)N2CCC(c3nnnn3-c3ccccc3)CC2)cc1,nt,nt,i,nt,nt,nt
CCCCCCSc1ccc([C@@H]2[C@H]3C(=O)N(C)C(=O)[C@H]3[C@]3(C(=O)OC)CCCCN23)cc1OC,i,i,i,14.6µM,i,i
CCN(CC)c1ccc2cc(-c3nc4ccccc4n3C)c(=O)oc2c1,i,i,?,?,nt,0.581µM
Cc1cccc(/C=C(\C#N)c2nc3ccccc3c(=O)[nH]2)c1,nt,i,i,nt,i,nt
CCC(C)Sc1cc(-c2nc3ccc(C)cn3c2NCc2ccccc2)ccc1OC (centres undefined),-102,18µM,?,?,10µM,?
FC(F)(F)c1cnc(NNC(=S)Nc2ccc(Cl)cc2)c(Cl)c1,-99,?,11µM,15µM,?,?
COc1cc(/C=C/C=C2/CC/C(=C/C=C/c3ccc(O)c(OC)c3)C2=O)ccc1O,-92,?,i,?,nt,?
Cc1ccc(OCCSc2nc3ccc(NC(=O)c4ccco4)cc3s2)cc1,nt,i,i,nt,i,nt
COc1ccc(O)c(-c2cc(-c3ccccc3[N+](=O)[O-])[nH]n2)c1,i,i,i,i,i,i
COc1ccccc1CNS(=O)(=O)c1ccc(F)c(C(=O)Nc2cc(Cl)ccc2OC)c1,nt,nt,i,nt,nt,nt
CCOc1cccc(C2C=C(c3ccc4c(c3)OCO4)NC(c3cccc(Br)c3)N2)c1O (centres undefined),nt,nt,i,nt,nt,nt
O=C(CCN1C(=O)/C(=C/c2ccccc2Cl)SC1=S)Nc1ccccn1,i,nt,i,i,i,i
COc1ccc(-n2nnnc2/C=C\Nc2ccccc2C(=O)c2ccccc2)cc1,i,i,i,i,?,10.3µM
Cc1c(Cl)cccc1-n1ncc(C(=O)NC2CCCC2)c1C1CCN(C(=O)OC(C)(C)C)CC1,nt,i,i,nt,i,nt
CCn1ncc(/C=C/C(=O)Nc2c(C)nn(Cc3ccc(Cl)cc3Cl)c2C)c1C,?,?,i,i,?,10.3µM
O=C(C1=C[C@H](c2ccc(Br)cc2)C[C@H](OCCCCO)O1)N1CCN(Cc2ccc3c(c2)OCO3)CC1,?,i,i,18.4µM,?,i
CCCC(=O)Nc1nc2ccc(NC(=O)c3ccccc3F)cc2s1,i,i,i,6.51µM,i,8.2µM
